ChEMBL document CHEMBL4513216, “Probing the Open Global Health Chemical Diversity Library for Multistage-Active Starting Points for Next-Generation Antimalarials” (ACS Infect Dis, 2020)
Hit rate of the full screen: of about 65,000 compounds, about 2,100 (3.2%) showed an effect of 50% or more. The median lay at about -52%. What follows is part of a selection rich in strong results, with near analogues and random picks from the rest.

The compounds below were run on Plasmodium falciparum (assay: Screen against P. falciparum Asexual Blood Stage (ABS), at 5uM). Conditions: tested at 5 uM.
Format: functional, Dd2

Compound | INHIBITION
CN(C)c1nc(N)nc(CN2CCC(c3ccccc3)CC2)n1 | 80.4%
CC(NC(=O)CN1CCCC1=O)c1ccc(Cl)s1 (stereo not drawn) | -3.71%
O=C(c1ccco1)N1CC2(CCNCC2)c2cc(Cl)ccc21 | 76.1%
O=C1CC2(CCCNC2)C(=O)N1Cc1ccccc1 (stereo not drawn) | -15.7%
c1cnnc(N2CCCC2CNc2ncnc3ccccc23)c1 (stereo not drawn) | 81.1%
Fc1cnc(N2CCO[C@H]3CN(CC4CCOC4)C[C@H]32)nc1 (stereo partly drawn) | -57.2%
CN1CCC2(CCCN(c3nccc(C(F)(F)F)n3)C2)CC1 | 79.4%
CN(C)CC(=O)N1C[C@H]2CCC[C@@]2(COc2ccccn2)C1 | 84.9%
CN(Cc1nc(C2CC2)no1)C(=O)CN1CC(c2ccccc2)CC1=O (stereo not drawn) | -52.4%
COc1cc(CNCC(O)c2ccc(F)cc2F)cc2c1OCO2 (stereo not drawn) | 85.5%
Cc1cn2c(n1)C(CNCC1=Cc3ccccc3OC1)CCC2 (stereo not drawn) | 79%
COc1cccc(S(=O)(=O)N2C[C@@H](N(C)C)[C@H](C(C)C)C2)c1 | 72.2%
CC(Nc1nc(-c2ccncc2)nc2c1CCNC2)c1ccccc1 (stereo not drawn) | 71.5%
NCC1(c2cccc(F)c2)CCOCC1 | 2.49%
Cc1cccc(CN2C[C@@H]3CN(Cc4ccoc4)CCO[C@@H]3C2)n1 | -60.3%
COc1ccc(CN2CCNC(=O)CC2)cc1SC(F)(F)F | 74.5%
O=C1C[C@H]2[C@@H](CCN2Cc2ccccn2)N1Cc1cccnc1 | -99.2%
Cc1cc(CN2CC[C@H]3C[C@@H](c4nc(C5CC5)cs4)O[C@@H]3C2)no1 | 6.98%
CO[C@H]1CN(C(C)C)C[C@@H]1NC(=O)c1cc(-c2ccccc2O)n[nH]1 | 90%
CCC(=O)NCC(c1ccc(SC)cc1)N1CCc2sccc2C1 (stereo not drawn) | 77.1%
Cc1cc(C)c2cc(CNC3CCCCC3)c3nn(C)c(=O)n3c2c1 | 79.7%
CC(C)(C)c1cn2c(n1)C(CNCc1ccccn1)CCC2 (stereo not drawn) | 92.9%
O=C(NC[C@]12COC[C@H]1CN(Cc1cccnc1)C2)c1ccsc1 | 5.35%
Cc1nc(CN2CC[C@H]3[C@H]2CCN3c2ncccn2)cs1 | -38%
Fc1cccc(O[C@@H]2C[C@H]3CN(Cc4ccccn4)CCN3C2)c1 | -29.8%
OCCCN1CCc2[nH]nc(C(c3ccccc3)c3ccccc3)c2C1 | 73%

Compound | INHIBITION
COc1ccc(CN2CCCC2)cc1Oc1ccc2c(c1)CC(CN)O2 (stereo not drawn) | 88.2%
CCO[C@H]1CN(CC2CC2)[C@@H]2CCCO[C@H]12 | -82.9%
O=C(c1cccnc1)N1C[C@@H]2OCCN(CCN3CCCC3)[C@@H]2C1 | -134%
CC(C)CN1CCC2(CC1)C(=O)Nc1ccc(C(=O)NC(C)C)cc12 | -39.5%
c1ccc(OC[C@]23COC[C@H]2CN(Cc2ccoc2)C3)nc1 | 15.8%
CN(C)CCN1CCN(CC2CC2)c2ncccc2C1 | 10.4%
O=C(N[C@@H]1CN[C@H]2CCCO[C@H]21)c1cnccn1 | -120%
Cc1cnn(CC(C)NCc2cccc(C#N)c2)c1 (stereo not drawn) | -41.8%
Cc1n[nH]c2c1C(c1cnn(C)c1)SCC(=O)N2 (stereo not drawn) | -51.7%
c1cncc(CN2CCC3(CCCN(c4nncs4)C3)C2)c1 (stereo not drawn) | -82.9%
CC[C@H]1CN2CC[C@H]1C[C@@H]2CNCc1ccc(OC)cc1 | 7%
O=C1CC2(CCN(Cc3ccncc3)C2)CN1c1cccc(F)c1 (stereo not drawn) | -17.3%
Oc1ccc(N2CCN(Cc3ccc(F)cc3Br)CC2)cc1 | -85.8%
CN(C)CCNC(=O)c1ccn(-c2ccc3ccccn23)n1 | 84%
O=C1CC2(CCN(Cc3cccnc3)C2)CN1c1cncnc1 (stereo not drawn) | -101%
Cc1csc(CN2CC[C@H]3C[C@H](c4ccncn4)O[C@@H]3C2)n1 | -50.8%
CNc1ncc(CN(C)c2ncnc3onc(C)c23)cn1 | -3.41%
c1cncc(COC[C@H]2CC[C@H]3[C@H](CCN3Cc3cccs3)O2)c1 | -174%
Cc1ccc(C2(CN3CCN(Cc4cncn4C)CC3)CC2)cc1 | 73.2%
CC(C)NC(=O)NC[C@H]1C[C@@H]2CCN1C[C@@H]2CN(C)c1ccccc1 | -37.9%
COc1ccc(CCC(=O)NCCN2CCC(c3cccs3)CC2)cc1 | 75.8%
COCCn1ccc2c(C(=O)NC3CN4CCC3CC4)cccc21 (stereo not drawn) | -19.8%
Cc1noc(C)c1CN1CC2(CCCCN2C)CC1=O (stereo not drawn) | -15.4%
Cc1noc(C)c1CN1CCOC2(CCCN(c3nccs3)C2)C1 (stereo not drawn) | -36.8%
O=C1N(c2cccnc2)CCC12CCCN(Cc1ccco1)C2 (stereo not drawn) | -5.52%
CN1CCC(N(Cc2ccco2)S(=O)(=O)c2ccc(Br)cc2Cl)CC1 | 74.7%

Compound | INHIBITION
O=C1C[C@@H]2CC[C@H](CN1)N2C1CCOCC1 | -0.465%
Cc1c(C(C)NCC2CCCC2)cnn1-c1ccc(F)cc1F (stereo not drawn) | 71.9%
COc1ccccc1CCN[C@@H]1c2ccccc2C2(CCNCC2)[C@H]1O | 81.5%
O=C(CCc1cscn1)N1CCC(C(=O)O)(c2ccccc2)CC1 | -11.5%
O=C1[C@H]2CN(C3CCOCC3)C[C@H]2CN1Cc1ccncc1 | -33.5%
c1ccc(COC[C@H]2CCC[C@@]23CNCCO3)nc1 | 44.1%
CC(C)NC(=O)c1ccc2c(c1)C1(CCN(C)CC1)C(=O)N2 | -37.9%
O[C@]12CCNC[C@H]1CN(c1ncccc1Cl)CC2 | -135%
O=C(c1cccnc1)N1CCN2C[C@H](Oc3cncnc3)C[C@H]2C1 | -64.5%
CN1C(Cn2cccn2)C[C@@H]2CN(Cc3ccccn3)CC[C@@H]21 (stereo partly drawn) | 41.6%
c1coc(CNc2ncc3c(n2)C2(CCNC2)COC3)c1 (stereo not drawn) | -66%
c1cnc(N2CC3(CCN(Cc4cccnc4)C3)C2)nc1 | -85.5%
O=C1[C@H]2CN(C3CCOCC3)C[C@H]2CN1Cc1cccnc1 | -28.2%
CC(Cn1cccn1)NCc1csc(-c2ccsc2)n1 (stereo not drawn) | -88.6%
CCN1C[C@H]2[C@@H](C1)N(S(=O)(=O)c1cccnc1)CC[C@H]2OC | -40.3%
O=S1(=O)CCC(n2cc(C3=CCN(CCc4ccccc4)CC3)cn2)C1 (stereo not drawn) | -45.5%
C[C@@H]1CN(C2CCN(c3ccccc3F)CC2)CC[C@]1(C)O | 87.7%
CCc1ccc(OCC(=O)N2CCN(CC)CC2)cc1 | -123%
O=C1N(Cc2cccc(F)c2F)CCCC1(O)CNCC1CCCCC1 (stereo not drawn) | 74.4%
Cc1ccc(CN2C[C@@H]3CN(c4ncccn4)C[C@@H]3C2)cc1 | -62.8%
Cc1cc(CN2CC[C@H]3C[C@@H](c4nccs4)O[C@@H]3C2)no1 | -79.5%
CC(C)(C)NC(=O)CNc1ccc(C#N)c(C(F)(F)F)c1 | -31.3%
Cn1cc(CN2C[C@H]3CCC[C@@]3(COc3cccnc3)C2)cn1 | 17.2%
Cc1ccc2c(c1)C1(CCNCC1)CC2NC(C)C (stereo not drawn) | -31.2%
c1ccc2sc(N3CCCN(c4ncnc5c4CCNC5)CC3)nc2c1 | 85.2%
CC1CN(C)CCN1C(=O)COc1cccc(Oc2ccccn2)c1 (stereo not drawn) | -65.8%

Compound | INHIBITION
O=C1CC2(CCNCC2)C(=O)N1c1cccc(F)c1 | -155%
Cc1cnc(NCCc2c[nH]cn2)nc1-c1ccnn1C | -84%
CCS(=O)(=O)NC[C@]12COC[C@H]1CN(Cc1cccnc1)C2 | -97.3%
Cc1cnc(N2C[C@H]3CCN(CC4CC4)C[C@H]3C2)nc1 | 65.5%
CN1[C@@H]2CC[C@H]1CN(C(=O)c1ccc(-c3ccccc3)[nH]1)CC2 | 79.7%
O=C1[C@H]2CN(Cc3ccoc3)C[C@@H]2CCN1Cc1cccnc1 | -121%
O=C(CN1CCN(C(=O)Cc2ccc3c(c2)OCCO3)CC1)NC1CC1 | -148%
CN1CCCC(c2cncc(C(=O)NCc3ccccc3Cl)n2)C1 (stereo not drawn) | 72.4%
c1cc(CN2CCO[C@@H]3CNC[C@@H]32)cs1 | -38.5%
c1ccc(CO[C@H]2CC[C@H]3[C@H]2OCCN3Cc2nccs2)nc1 | -8.49%
Cn1c(CCN2CCN(c3ccc(O)cc3)CC2)nc2ccccc21 | -128%
COC[C@H]1CCC[C@]12CN(Cc1cccc(C)n1)CCO2 | -25.5%
Fc1cnc(N2CCO[C@H]3CN(CC4CCCCC4)C[C@H]32)nc1 | 34.2%
CC(=O)N1C[C@@H]2CN(Cc3cccnc3)CCO[C@@H]2C1 | -51.9%
Cc1cc(CN2CC[C@H]3C[C@H](c4nc(C5CC5)cs4)O[C@@H]3C2)no1 | -15.2%
CCNC(=O)NC[C@H]1C[C@@H]2CCN1C[C@@H]2c1cc(-c2cccs2)nn1C | -58.2%
Cc1noc(C)c1CN1C[C@H]2CNC[C@H]2C1 | 9.33%
CC(C)NC(=O)[C@@H]1CC[C@@H]2[C@@H](CCN2Cc2cn(C)c3ccccc23)O1 | 77.6%
c1csc(CN2CC[C@H]3C[C@H](c4ccncn4)O[C@@H]3C2)c1 | -71.5%
O=C(Cc1ccccc1)N1CCN(CC(O)c2ccc(F)cc2)CC1 (stereo not drawn) | -118%
c1cc(CN2CCO[C@H]3[C@H](OCC4CCCC4)CC[C@@H]32)ccn1 | -71.1%
CN(C)C(=O)CN1CCCC2(CCN(c3ccc(C#N)cn3)C2)C1 (stereo not drawn) | -51.1%
CCN1CCC2(COCc3cnc(-c4cccnc4)nc32)C1 (stereo not drawn) | -76.4%
CN(C)C(=O)CN1CC[C@H]2[C@H]1CCN2c1ncccn1 | -109%
CN1CCC(N(Cc2ccco2)S(=O)(=O)c2cc(Br)ccc2Br)CC1 | 76.2%
